# Source: PMC8384837, “Expanding the binding specificity for RNA recognition by a PUF domain”
# Legend:
# Experiment in all cases: yeast three-hybrid, YBZ-1, SC-Leu-His + 0.5 mM 3-AT, 4 days
# Conditions in all cases: tags: N-Gal4 AD-HA kept; label: inside an RPR1-promoter hybrid RNA with tandem MS2 sites; ssRNA
# [1] = target: PUM1 PUF domain R4-MNA (Homo sapiens, UniProt Q14671 828-1176, N971M;H972N;Q975A)
# Summary of the method: (§1)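 The interaction score is the logarithmic change in variant frequency from input to selection. It uses log2, with a pseudocount of 1 for absent variants, and frequencies came from PCR-amplified, Illumina-sequenced repeat regions. The libraries were Pumilio-1 PUF domains randomized at the three base-contacting residues per repeat, co-expressed with matching RNA elements in strain YBZ-1 (LexA–MS2 coat fusion, HIS3 reporter). Plating lasted four days on SC-Leu (input) or SC-Leu-His + 0.5 mM 3-AT (selection).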
# [2] = target: PUM1 PUF domain R3-FRA (Homo sapiens, UniProt Q14671 828-1176, C935F;Q939A)
# Summary of the method: as §1
# [3] = target: PUM1 PUF domain R3-PHL (Homo sapiens, UniProt Q14671 828-1176, C935P;R936H;Q939L)
# Summary of the method: as §1
# [4] = target: PUM1 PUF domain R2-LWL (Homo sapiens, UniProt Q14671 828-1176, N899L;Y900W;Q903L)
# Summary of the method: as §1
# [5] = target: PUM1 PUF domain R8-QYG (Homo sapiens, UniProt Q14671 828-1176, N1122Q;Q1126G)
# Summary of the method: as §1
# [6] = target: PUM1 PUF domain R5-STR (Homo sapiens, UniProt Q14671 828-1176, C1007S;R1008T;Q1011R)
# Summary of the method: as §1
# [7] = target: PUM1 PUF domain R5-AFF (Homo sapiens, UniProt Q14671 828-1176, C1007A;R1008F;Q1011F)
# Summary of the method: as §1
# [8] = target: PUM1 PUF domain R1-MWR (Homo sapiens, UniProt Q14671 828-1176, S863M;R864W;Q867R)
# Summary of the method: as §1
# [9] = target: PUM1 PUF domain R5-KRN (Homo sapiens, UniProt Q14671 828-1176, C1007K;Q1011N)
# Summary of the method: as §1
# [10] = target: PUM1 PUF domain R2-KRA (Homo sapiens, UniProt Q14671 828-1176, N899K;Y900R;Q903A)
# Summary of the method: as §1
sequence,measurement,setting,value
GGCUAGAACUAGUGGAUCCCCCGGCGCCCGGCGGCUCGAGCCCGGGUAAGUGUAUAUAGUCUGCAUGCCGCCGGGCGCCAUGCCUGCAGGUCGACUCUAGAAAACAUG,binding signal,[1],4.12 log2 enrichment (interaction score)
GGCUAGAACUAGUGGAUCCCCCGGCGCCCGGCGGCUCGAGCCCGGGUAAGUGUAAUUAGUCUGCAUGCCGCCGGGCGCCAUGCCUGCAGGUCGACUCUAGAAAACAUG,binding signal,[2],1.3 log2 enrichment (interaction score)
same,binding signal,[3],4.16 log2 enrichment (interaction score)
GGCUAGAACUAGUGGAUCCCCCGGCGCCCGGCGGCUCGAGCCCGGGUAAGUGUAAGUAGUCUGCAUGCCGCCGGGCGCCAUGCCUGCAGGUCGACUCUAGAAAACAUG,binding signal,[2],5.49 log2 enrichment (interaction score)
GGCUAGAACUAGUGGAUCCCCCGGCGCCCGGCGGCUCGAGCCCGGGUAAGUGUAAAAAGUCUGCAUGCCGCCGGGCGCCAUGCCUGCAGGUCGACUCUAGAAAACAUG,binding signal,[4],6.07 log2 enrichment (interaction score)
GGCUAGAACUAGUGGAUCCCCCGGCGCCCGGCGGCUCGAGCCCGGGUAAGUGUAAAUAGUCUGCAUGCCGCCGGGCGCCAUGCCUGCAGGUCGACUCUAGAAAACAUG,binding signal,[4],1.87 log2 enrichment (interaction score)
same,binding signal,[5],3.24 log2 enrichment (interaction score)
same,binding signal,[6],1.08 log2 enrichment (interaction score)
same,binding signal,[7],2.83 log2 enrichment (interaction score)
GGCUAGAACUAGUGGAUCCCCCGGCGCCCGGCGGCUCGAGCCCGGGUAAGUGUAAAUCGUCUGCAUGCCGCCGGGCGCCAUGCCUGCAGGUCGACUCUAGAAAACAUG,binding signal,[8],3.03 log2 enrichment (interaction score)
GGCUAGAACUAGUGGAUCCCCCGGCGCCCGGCGGCUCGAGCCCGGGUAAGUGUAAAUUGUCUGCAUGCCGCCGGGCGCCAUGCCUGCAGGUCGACUCUAGAAAACAUG,binding signal,[8],3.06 log2 enrichment (interaction score)
GGCUAGAACUAGUGGAUCCCCCGGCGCCCGGCGGCUCGAGCCCGGGUAAGUGUCAAUAGUCUGCAUGCCGCCGGGCGCCAUGCCUGCAGGUCGACUCUAGAAAACAUG,binding signal,[9],4.24 log2 enrichment (interaction score)
same,binding signal,[6],5.88 log2 enrichment (interaction score)
GGCUAGAACUAGUGGAUCCCCCGGCGCCCGGCGGCUCGAGCCCGGGUAAGCGUAAAUAGUCUGCAUGCCGCCGGGCGCCAUGCCUGCAGGUCGACUCUAGAAAACAUG,binding signal,[5],3.1 log2 enrichment (interaction score)
GGCUAGAACUAGUGGAUCCCCCGGCGCCCGGCGGCUCGAGCCCGGGUAAGUGUAAAGAGUCUGCAUGCCGCCGGGCGCCAUGCCUGCAGGUCGACUCUAGAAAACAUG,binding signal,[10],4.63 log2 enrichment (interaction score)
